HepG2 viability = counter-screen for TGF-b inhibitors: cytotoxicity in HepG2 cells. HepG2 CAGA-GFP viability, ATP luminescence, 18 h. Potency, µM (top dose mostly 46.1 µM), for inactives: top-dose activity change, negative = cytotoxicity, actives largely listed as cytotoxic. 0.76% of 410,000 active. AID 588856; further: potency means the concentration at half of the fitted maximal effect
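HepG2 CAGA-GFP cells (1000/well, DMEM with 1% FBS) received compound, then TGF-beta at 500 pg/mL final, and were incubated 18 hours at 37 degrees C. Viability was read by CellTiter-Glo luminescence. Media-only wells were set as complete cell-killing and DMSO as no toxicity.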
D3 ag = activates the human D3 dopamine receptor. P35462. D3R DiscoveRx beta-arrestin cells, luminescence, 90 min. max activation, %. 0.58% of 410,000 active. AID 652048; in the data active means max activation above about 30%; further: 0% is about no effect
Target sequence (P35462 whole entry, looked up): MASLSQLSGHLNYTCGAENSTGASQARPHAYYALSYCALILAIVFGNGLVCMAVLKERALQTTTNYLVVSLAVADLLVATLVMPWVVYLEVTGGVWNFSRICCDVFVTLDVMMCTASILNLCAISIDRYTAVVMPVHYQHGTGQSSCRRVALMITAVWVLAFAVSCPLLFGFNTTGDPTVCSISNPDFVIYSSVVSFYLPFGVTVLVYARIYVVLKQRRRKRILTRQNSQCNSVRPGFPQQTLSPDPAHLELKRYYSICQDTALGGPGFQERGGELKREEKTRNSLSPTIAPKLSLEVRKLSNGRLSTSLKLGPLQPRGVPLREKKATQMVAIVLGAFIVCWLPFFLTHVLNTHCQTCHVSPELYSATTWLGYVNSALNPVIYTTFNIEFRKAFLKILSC
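Agonist-mode cell screen: cells plated at 1500/well and incubated overnight at 37 °C, then exposed to library compounds for 90 min at 37 °C. Detection reagent was added for 30–60 min at room temperature, and luminescence was read.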
S2 tox = cell viability loss in ATXN counter-screen | S2 cells (HEK-293 line with an ATXN2-luciferase reporter) viability, CellTiter-Fluor protease fluorescence, 24 h | Potency, µM (titrated, usually from 56.7 µM), most hits filed as cytotoxic | 0.49% of 400,000 active | AID 651635; further: potency means the concentration at half of the fitted maximal effect; nearly all actives have a fitted effect of over 40% in size
D3 antag = blocks the human D3 dopamine receptor; max response, negative = inhibition, %; D3R cells, DiscoveRx beta-arrestin luminescence, antagonist mode; active compounds read low; 2.5% of 360,000 active; P35462; in the data active means max response below about -50%; inconclusive means no clear call, values can overlap the other calls; further: on the % scale 0 is the no-effect control and ±100 the full control effect
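Cells expressing the human receptor were seeded at 1500 cells/well, incubated overnight at 37 degrees C in 5% CO2, then exposed to library compounds with dopamine controls for 90 minutes at 37 degrees C before luminescent detection.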
ATXN2 expr inh = reduces ATXN2 reporter expression in HEK-293 cells. Potency, µM (series often up to 57 µM), inactives show top-dose activity change, negative = inhibition, most hits filed as inhibitors. 0.72% of 360,000 active. AID 1745845. HEK-293 ATXN2-luciferase reporter, luminescence, 24 h; further: potency means the concentration at half of the fitted maximal effect; on the % scale 0 is the no-effect control and ±100 the full control effect; nearly all actives have a fitted effect of over 55% in size
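ATXN2-luciferase reporter cells (luciferase flanked by upstream and downstream ATXN2 gene portions) were treated 24 h at 37 °C with compounds at up to 57 uM. SteadyGlo luminescence gave expression; GF-AFC fluorescence gave viability.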
TGFb inhibitor = TGF-b pathway inhibition; HepG2 CAGA-GFP TGF-b/SMAD3 reporter, GFP fluorescence, 18 h; TGF-beta stimulated, 500 pg/mL final; Potency, µM (titrated, usually from 46.1 µM), without a hit: at the highest dose activity, negative = inhibition, actives largely listed as inhibitors; 1.2% of 410,000 active; AID 588855; further: potency means the concentration at half of the fitted maximal effect; on the % scale 0 is the no-effect control and ±100 the full control effect; nearly all actives have a fitted effect of over 65% in size
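Inhibition was scored as loss of TGF-beta-induced (500 pg/mL final, 18 hours, 37 degrees C) GFP in HEPG2 cells carrying a CAGA-GFP reporter, in DMEM with 1% FBS. Well GFP was summed per cell; Activity was normalised to unstimulated and stimulated DMSO wells, then concentration-response fitting.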
* marks the source's active call; other numbers are inactive results; i = inactive; ? = inconclusive; . = no result shown. Compounds with a hit are over-represented: about 4.8% of the library has one in this group of screens. Unless noted, the call rests on the fitted dose curve; in most records, active means well fitted curve in the direction sought with a large enough effect; inconclusive means small, poorly fitted or top-dose-only effect, or another doubt; inactive means no such curve, though single readings can be large; an effect the other way counts as inactive or inconclusive.

SMILES | HepG2 viability | D3 ag | S2 tox | D3 antag | ATXN2 expr inh | TGFb inhibitor
O=C(O)C(=O)Nc1cccc(-c2nn[nH]n2)c1 | . | -27 | i | . | 1% | .
Cc1nnc(N/N=C/c2cccc(C(F)(F)F)c2)n1N | -45% | -12 | i | 3 | 0% | ?
CN(CCNC(=O)c1cccc(N2CCCC2=O)c1)Cc1ccccc1 | -1% | 0 | i | -58* | 4% | -2%
O=C1CC(c2ccc(Cl)c([N+](=O)[O-])c2)c2ccc3ccccc3c2N1 (stereo not given) | -22% | 2 | i | 1 | -17% | ?
COc1ccc(S(=O)(=O)N=Nc2c(O)[nH]c3ccccc23)cc1 | 5% | -10 | i | 139 | 5% | ?
COc1ccc(-c2sc3cc(OC)ccc3c2-c2ccc(OCCN3CCCCC3)cc2)cc1 | . | -8 | . | -18 | 22µM* | .
CC(C)CCNS(=O)(=O)c1ccc(N2CCCCS2(=O)=O)cc1 | -53% | -9 | i | . | -16% | ?
O=S(=O)(Nc1cccc2cccnc12)c1cccs1 | -18% | . | . | . | . | 2.2µM*
CCOC(=O)COc1ccccc1/C=C\[N+](=O)[O-] | 8.9µM* | -12 | . | -103* | ? | 5.6µM*
O=Cc1ccccc1C=O | . | -7 | i | . | 9% | .
CNCCCOc1ccc2c(c1)CCC2 | -13% | -9 | i | 1 | -19% | -2%
COc1cccc(-c2cnc3c(NC=O)cc(-c4cccc(C(=O)N(C)C)c4)cn23)c1 | -39% | 72* | i | 3 | 0% | 3.5µM*
NC(=S)N/N=C/c1ccc(-c2ccc(SC(F)F)cc2)o1 | -53% | -5 | i | 7 | -17% | 10µM*
O=C(Nc1ccc(N2CCCC2)c(Cl)c1)c1cccnc1 | -4% | 0 | ? | -9 | 45% | 6%
CC(C)(C)OC(=O)N[C@@H](Cc1ccccc1)c1nnc(S(=O)(=O)Cc2cccc(F)c2)o1 | -102% | -22 | . | -4 | ? | 11µM*
O=C(NCc1ccco1)Nc1ccc(Br)cc1 | -15% | 1 | i | 0 | 29% | 1%
O=c1c(-c2ccc(O)cc2)coc2cc(OC3O[C@H](CO)[C@H](O)[C@H](O)[C@H]3O)cc(O)c12 (stereo not given in full) | . | . | . | . | 290% | .
CCCc1[nH]c2ccc(C#N)cc2c1CCC | -115% | 14 | . | 7 | ? | 20µM*
COc1cc(-c2cc(C)c3cccc(OC)c3n2)cc2c1OCCN(C(=O)CC1NC(=O)c3ccccc31)C2 (stereo not given) | . | . | i | . | . | .
COc1ccc(Cc2nnc(NC(=O)c3ccc(OC)c(OC)c3)s2)cc1OC | -1% | 42* | i | 7 | -16% | 0%
COc1ccc(Nc2sc(C(=O)c3ccc(Cl)cc3)c(N)c2C(=O)Nc2ccccc2OC)cc1 | -44% | -2 | i | -60* | -26% | ?
COc1ccc(CN(CCC(c2ccccc2)c2ccc(OC(C)C)cc2)C(=O)CCl)cc1OC (stereo not given) | 10µM* | 4 | . | ? | ? | ?
Cc1cc(Br)ccc1NC(=O)COc1cc(=O)n(C)c2ccccc12 | -8% | -11 | i | . | -1% | 1%
Cc1cnc(NC(=O)C2CC(=O)N(c3cccc(Cl)c3)C2)s1 (stereo not given) | 1.8µM* | -8 | ? | -21 | 0.56µM* | ?
Oc1[nH]c2ccc(Br)cc2c1N=NC(=S)Nc1ccc(F)cc1 | -65% | -6 | ? | -17 | -30% | 10µM*
SMILES | HepG2 viability | D3 ag | S2 tox | D3 antag | ATXN2 expr inh | TGFb inhibitor
CCCC(=O)C1=C(c2ccc(C)cc2)N(C(=O)CCC)n2cnnc2S1 | 20µM* | 15 | . | . | . | ?
Cc1ccc(C(NC(=O)C2CCN(Cc3ccc(Cl)c(Cl)c3)CC2)c2ccccn2)cc1 (stereo not given) | 1% | -14 | i | -1 | ? | -17%
CCOC(=O)c1ccc(COC(=O)c2ccc3c(c2)-c2ccccc2C3=O)cc1 | -26% | -4 | i | 10 | 1% | -6%
COc1ccc(CN2C3CCCC2CC(NC(=O)/C=C/c2ccccc2)C3)cc1 (stereo not given) | 2% | -21 | ? | -111* | -21% | 18%
Cc1ccc(NC(=O)Cn2ncc(Cl)c(Cl)c2=O)cc1S(=O)(=O)N1CCCCC1 | -41% | -14 | . | -58* | ? | ?
O=C(CSc1nc2ccccc2n1Cc1cccc(C(F)(F)F)c1)NCc1ccccc1 | -44% | -4 | i | . | -15% | ?
Cc1ccc2c(c1)c1c(c(=O)n(-c3cccc(Cl)c3)c(=O)n1C)n2C | 0% | 5 | i | . | 13% | -1%
CCn1c(SCC(=O)NNC(=O)Cc2ccccc2)nnc1-c1ccccc1 | 2% | -10 | i | -51* | 7% | -19%
Cc1nc(N2CCN(Cc3ccccc3)CC2)nc2c1C(=O)CCC2 | 8% | -3 | i | -15 | -7% | ?
COc1ccc(NC(=O)NC(C)c2c(-n3cccc3)sc3c2CCN(C)C3)c(OC)c1 (stereo not given) | -30% | -17 | . | . | . | ?
N=c1sccn1CC(=O)NCCc1ccc(Cl)cc1Cl | -18% | -9 | ? | -50* | -1% | 9%
Cc1ccccc1CN1CCN(C(=O)c2ccco2)CC1 | 4% | 3 | i | 8 | 41% | 0%
CN1C[C@H]2c3ccccc3Oc3ccc(Cl)cc3[C@@H]2C1 | . | -26 | ? | . | ? | .
C(=C\c1ccnc2ccccc12)/c1ccccc1 | -23% | . | . | . | . | 3%
CCCCCCC[n+]1ccc(/C=C/c2c[nH]c3ccccc23)c2ccccc21 | 13µM* | . | . | . | . | 7.1µM*
CC1CCN(S(=O)(=O)N2CCC(C(=O)NCc3ccccc3Cl)CC2)CC1 | 1% | -9 | . | . | . | 0%
O/N=C(/C[n+]1csc2ccccc21)c1ccccc1 | -27% | . | . | . | . | -11%
O=C(NCCN1CCN(c2ccccc2)CC1)Nc1cccc(Cl)c1 | -9% | 13 | i | ? | 0% | 42%
CN1CCN(c2nc(Nc3ccc(F)cc3)nc(Nc3ccc(F)cc3)n2)CC1 | 13µM* | -12 | ? | 0 | 25µM* | ?
CN(C)CCCNc1nc2cc(-c3ccccc3)sc2c(=O)n1C | -19% | -10 | i | ? | -2% | -3%
COc1ccc(/C=N/Nc2cc(N3CCCC3)nc(N3CCCC3)n2)cc1 | -70% | 15 | 28µM* | 2 | 14µM* | ?
CSc1ccccc1C(=O)NCC1Cc2cc(F)cc(-c3cnccn3)c2O1 (stereo not given) | . | . | i | . | . | .
CNC(=O)c1ccc(N2C(=S)N(c3cnc(C#N)c(C(F)(F)F)c3)C(=O)C23CCC3)cc1F | . | . | . | . | 14µM* | .
